Results on 108 sequences are retold here after PubChem BioAssay AID1508600 (Functional Genomics Laboratory (NCATS/FGL), 2020).

Hit rate of the full screen: of about 53,000 sequences, about 3,700 (7%) were called active.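 How the source made its calls: active means gene knockdowns whose robust z-score for IL-1 alpha signal is at least 2 or at most -2, so actives lie on both sides; inactive means the rest.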 The sample as a whole holds a higher share of actives than the screen did.

The nature of this experiment: Components of the Cytosolic LPS Sensing Pathway: Gene Identification via Genome-wide siRNA Screen.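 Further: robust z of the log signal after scaling to non-targeting control siRNA wells of the plate.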 The settings on record: RAW264.7 macrophages, IL-1a HTRF, actives lie on both sides, screened at 100 nM (by protocol), cells primed 5 h with Pam3CSK4 first. In short, it runs like this:
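Cells (RAW264.7, 1×10^4 per well) were transfected with siRNA at 100 nM and cultured 48h at 37 degrees C. Pam3CSK4 was added for 5 hours; LipidA transfection followed for 24 hour. IL-1a was then measured by HTRF.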
As to CCCACCUUAUGGGACAAAATT against Hlf, the z-score is 2.05 (active).

In the case of GGAGAUUGUGGAAAUGCUUTT against Skiv2l, the z-score was 0.459 (inactive).

As to GGUCCAGAUUGCUUAGAUGTT against Zbtb11os1, the z-score was -0.398 (inactive).

Take GGCGAUGAAGAAGUAAUUUTT against Appl2: the z-score was -1.2 (inactive).

Turning to CCAUACAGAGGUGACAGUUTT against Olfr816, the z-score is -0.23 (inactive).

Regarding GGAAGCAUUGAAGAUAAGATT against Topbp1, the z-score is -0.273 (inactive).

Regarding GCUGAGACAUGUGGAGUAUTT against 4931429L15Rik, the z-score was 0.426 (inactive).

On to CCUACGAGGAUACUUACAATT against Kif18b, for which the z-score was 2.81 (active).

Regarding CCGACAUUCAACAAGAUUUTT against Mta1, the z-score was -0.092 (inactive).

As for GCUGUCCUACUGAGCUUGCTT against Gdpgp1, the z-score is -0.0224 (inactive).

Turning to CCGAGAUUGCCUGUUUGGUTT against Rnf144b, the z-score was 2.08 (active).

In the case of CCUUAUAAUUGACACUGAUTT against Toe1, the z-score was 0.312 (inactive).

With GGUCUUCUUAGCUUUUUUUTT against Plppr1, the z-score was -0.713 (inactive).

As to GGUUUGUUUUCAGAUGAAGTT against Washc2, the z-score was 0.155 (inactive).

In the case of GGCUGCACAAAACGAGAUCTT against Tcirg1, the z-score is -0.0738 (inactive).

On to GGAAGUAAAGGGAUUUAACTT against Ankrd46, for which the z-score was 2.19 (active).

On to GGAUGCAGCUAACAAUUACTT against Tuba8, for which the z-score is 1.05 (inactive).

Consider GGUUUUUCUGAGUUUCCGUTT against Il4i1, for which the z-score was -1.03 (inactive).

For “GCUAGUGUGAUACCAUUUATT against Nab1”, the z-score was 1.63 (inactive).

GCUCAACUUCUGAAUUAUATT against Enpep: the z-score was 2.64 (active).

Take GGGAGGUGUCUUUACGUCUTT against Neto1: the z-score was -0.773 (inactive).

As for GGUUGUUGAAAAGUCUUUATT against Rasa2, the z-score is -0.102 (inactive).

Take GCUCUCAUACACGGUGGAATT against Ros1: the z-score was -0.272 (inactive).

Turning to GGAAAAAUUGCUUCUGACCTT against Rad51b, the z-score is -1.17 (inactive).

For CCAGUUUGAUGGUAGACAATT against Tifa, the z-score was -1.38 (inactive).

With CCACCAGAUACAUAUUUGUTT against Gnpnat1, the z-score was -0.352 (inactive).

On to GGCCAUCACUAAAUAAUGGTT against Ctdspl2, for which the z-score was -0.123 (inactive).

Turning to GCCAAGUGCUACAACAUCCTT against Ifitm5, the z-score is -0.64 (inactive).

As to GGAACGUAAACUAAGCCCGTT against Foxb1, the z-score was 0.458 (inactive).

As to GGAACCUAACAGAGAAACATT against Prpsap2, the z-score is -0.166 (inactive).

With GGUUCUUGGUUUACAUAAGTT against Slc39a12, the z-score was -1.23 (inactive).

Regarding GCAAUGGAACUAUUAUUCATT against Cd28, the z-score is 2.48 (active).

As for GUAUGUUUGGGCUUAGCCUTT against Olfr1348, the z-score is -1.21 (inactive).

For GCGAUUGAGCAGUGAAUAATT against Fam216b, the z-score is 1.06 (inactive).

Turning to GGGCGUAGAAACAGCAACUTT against Ushbp1, the z-score is -2.14 (active).

With GGUCAUCAGUGAUCAGUCATT against Mre11a, the z-score is -1.33 (inactive).

Turning to CGAGAAUUCCUUGCUCUAATT against Mgat4a, the z-score was 0.194 (inactive).

For GCCACCUCCUACCAAAUGUTT against Sprr4, the z-score is -1 (inactive).

On to GGGUAAUACUCUUUGGUGCTT against Olfr594, for which the z-score was 0.34 (inactive).

In the case of GCGAAUCUUGCUUCUGACCTT against H4c8, the z-score is -2.13 (active).

With GCAUCACUUACAGAUAGACTT against Olfr305, the z-score was -1.21 (inactive).

For the sequence GCUCGAAUGUGUAAAGACGTT against Csnk1e, the z-score was 0.982 (inactive).

Take GGUCAGCGUGGAGUCAAUATT against Fam184b: the z-score is -1.92 (inactive).

Take GCAGGUUCAUACGAUCCAGTT against Plekha3: the z-score is -0.7 (inactive).

Turning to GGCUAAGACCAAAACUUUATT against Cyp4f13, the z-score was 0.772 (inactive).

For the sequence GGCCCUGAACUGGUUUUGUTT against Osbpl10, the z-score was -0.119 (inactive).

Take GCAGAGAGUUUUUAUCUGCTT against Vmp1: the z-score was 0.0579 (inactive).

GGAAGUGUAUUCAAGAAGUTT against Tapt1: the z-score was 3.02 (active).

Regarding CCCAAUCAGCAUUUGCUCUTT against H2-M10.3, the z-score is 0.104 (inactive).

Consider GGAAGACUUCGUGUUGACATT against Proz, for which the z-score is 0.223 (inactive).

CCAACCUAAACAAUGCAUUTT against Actn4: the z-score is -0.431 (inactive).

With CGGCUCGUACACAUGUGAATT against Creld2, the z-score was 0.199 (inactive).

Regarding GGUUCUACAGAUGUUUUCUTT against Tnfrsf22, the z-score was 3.84 (active).

Turning to GGUUAUAAACCAGAAGAGUTT against Mill2, the z-score is 0.807 (inactive).

For the sequence GGUGGAUACACAGGACAAATT against Invs, the z-score was 1.58 (inactive).

With “GGCACAUCACUGCUUACCUTT against Rce1”, the z-score is -1.73 (inactive).

Take GGCCUGCUAUAUGCAUUCCTT against Krtap12-1: the z-score is 0.974 (inactive).

Regarding GGCCCACGUCCUGUACAUUTT against Tdrd1, the z-score was 3.38 (active).

Turning to GGAAAAACUCCCUCGGUACTT against Rps11, the z-score was 0.683 (inactive).

As to GGGAAAAUCCACUUUUAAGTT against Hs2st1, the z-score is -0.0469 (inactive).

GCUAUUGCCUUAGAUCCAUTT against Lrp6: the z-score was 0.384 (inactive).

In the case of “CCAAAACAUUAACCUGAAGTT against Pla2g6”, the z-score was -2.34 (active).

With CCAAGAAUGUUUCCAUGUUTT against Slc12a5, the z-score was -1.68 (inactive).

Take GGCCAUUAAUUACUACGAGTT against Ttc21a: the z-score is 0.368 (inactive).

As for GGCUCAGAAGAAAAUGGAUTT against Kcnk4, the z-score is 0.166 (inactive).

For the sequence GCUACAACCUUGAGAAACUTT against Duoxa2, the z-score is 0.706 (inactive).

As to GGCGAUUAAACUAUACAUUTT against Rrm2, the z-score is 0.0358 (inactive).

As for GGUAAUUCAGUCUUAUACATT against Pcdhb21, the z-score was 3.2 (active).

Consider GGUCGACAGACUCUUGCAUTT against Mylk3, for which the z-score is -0.982 (inactive).

Consider GGCCGAGAGUAUUUCUACATT against Efna5, for which the z-score is -0.254 (inactive).

Regarding GCCGCUGCACUACAAUUUGTT against Trhde, the z-score is 0.717 (inactive).

As for GGACCAGGAUAGGACCAAUTT against Avpr2, the z-score was 2.33 (active).

With GGUUACCAGAAAAUAACUATT against E130114P18Rik, the z-score is 0.852 (inactive).

With GGCUAUUGUUGGUAGAACUTT against Dek, the z-score is 0.441 (inactive).

For the sequence GGUUUGUGACAUUAUCUGCTT against Wrnip1, the z-score is 2.36 (active).

Take GGUUUAAGAAAAAAGGAGCTT against Rab43: the z-score is -0.182 (inactive).

Regarding GCGUGCAUAUAUCCAAUGCTT against Tardbp, the z-score is 1.36 (inactive).

Turning to GGAGAUAAAGAGGAACAUUTT against AI504432, the z-score is 1.01 (inactive).

As for GCAUAAUUCUAAAGACGGGTT against Zfp143, the z-score is -0.1 (inactive).

Take GAUGAAGAGGCAGGCCAAGTT against Nkx2-4: the z-score is 2.63 (active).

Turning to GGAAAAAGCCUAACUAUGATT against Ccnl1, the z-score was -0.7 (inactive).

GGCUUUUUGCUUCACUACUTT against Slco4c1: the z-score was 1.06 (inactive).

Consider GGUUAACAUUUUCAGUCAUTT against Itga2, for which the z-score is -0.986 (inactive).

Regarding GCGCACAAAAAACAUGAUATT against Plaat5, the z-score is 0.211 (inactive).

GCUCUGUUGGAAAGGUUUATT against Exosc6: the z-score is 0.0305 (inactive).

With GGGAACUGACAAAUGGAAGTT against Samsn1, the z-score was -0.0777 (inactive).

Regarding GGAGGGACAUGAUUUUGAATT against Pfkfb2, the z-score is 2.22 (active).

For GGAUGUGGGUGGAUAUCAUTT against Sit1, the z-score was 0.145 (inactive).

Take GGAUGAAGACAGUCAAAUGTT against Lypd3: the z-score was 0.261 (inactive).

As to GGCAGAUGGCCGAAUUGAUTT against Rest, the z-score is -1.13 (inactive).

Regarding CGGUACAGGGUAAAGGACATT against Prss41, the z-score is 0.00568 (inactive).

Turning to CCCAAGUGGUAAGAUUGGUTT against Rps3, the z-score was 0.123 (inactive).

For GGAGAUUAGUUACUUCCAGTT against Slc1a7, the z-score is 3.5 (active).

As for GCUCUUGUAAAUUUGUGAATT against Usp10, the z-score was -0.331 (inactive).

Turning to GGAUGUUGUUUAUCGAGGATT against Med21, the z-score was -0.572 (inactive).

For CCGGAAAUUUUCUUUGCCCTT against Sec23ip, the z-score is -1.12 (inactive).

On to GGAUAUUGGUGGCACUUUATT against Med6, for which the z-score is -0.315 (inactive).

As to GCAGAUCAAAUUUAGCUGATT against Wwc2, the z-score is 0.266 (inactive).

Regarding CGAUCGAUAAAUGUAAUGATT against Heatr5a, the z-score was -0.0662 (inactive).

Take GCGAGAUUCUUAAAGAAAUTT against Brdt: the z-score was 0.645 (inactive).

As to GGAAUAAUUGGUGUUAAAGTT against Hnrnpk, the z-score was 0.346 (inactive).

Consider GGAGCAUAGAAAAGACAAUTT against Grk2, for which the z-score was 2.69 (active).

Regarding GGCCUACCUUACCCUAAGATT against Adam32, the z-score is 0.513 (inactive).

Regarding GGGUACAAGCUUAUCAAUATT against Trpm6, the z-score is 4.91 (active).

On to GGAAGAUGAAGAUGAGAAUTT against Igbp1b, for which the z-score is -1.24 (inactive).

With GGAAGGAGAGACCAUUGAGTT against Nudt1, the z-score was -1.48 (inactive).

Turning to GGAAUCUAGAAGAAUCAUUTT against Gnao1, the z-score was -0.42 (inactive).

Regarding CCAGAAGAGUACUGUUUUATT against Tpm4, the z-score is 2.17 (active).
